Reference: PubChem BioAssay (EPA / NIEHS)
Active and inactive are the calls of the source. How the source made its calls: active means hit-call score of the fitted dose curve at least 0.9, where 1 is the maximum; inactive means score below 0.9.

How the values were obtained:
[1] = read-out: Vascular endothelial growth factor receptor 2 (Homo sapiens) (UniProt P35968); experiment: BSK_4H_VEGFRII: BioMAP Diversity Plus: 4H Assay for Vascular endothelial growth factor receptor 2 (VEGFR2) Biomarker Activity (AID 2283031); details: primary human endothelial cells (HUVEC); actives raise or lower the signal;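 on AC50: cell-surface VEGFR2 protein level quantified by ELISA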
How it was run: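 Primary human umbilical vein endothelial cells (4H system), 24 h exposure; cell-surface VEGFR2 measured by ELISA. Bidirectional fitting versus DMSO; cytotoxicity checked in parallel by SRB total-protein staining.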

[2] = read-out: Human Leukocyte Antigen - DR isotype (HLADR), HLA-DRA (gene 3122); experiment: BSK_BE3C_HLADR: BioMAP Diversity Plus: BE3C Assay for Human Leukocyte Antigen - DR isotype (HLADR) Biomarker Activity (AID 2283032); details: primary human bronchial epithelial cells; actives raise or lower the signal
How it was run: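 Primary human bronchial epithelial cells (BE3C); 24 h chemical exposure; HLA-DR by ELISA; bidirectional curve fit vs DMSO baseline.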

[3] = read-out: Vascular cell adhesion molecule 1 (VCAM1), VCAM1 (gene 7412); experiment: BSK_4H_VCAM1: BioMAP Diversity Plus: 4H Assay for Vascular cell adhesion molecule 1 (VCAM1) Biomarker Activity (AID 2283033); details: primary human endothelial cells (HUVEC); actives raise or lower the signal
How it was run: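 HUVEC, 24 h post-dose; VCAM-1 by ELISA. Bidirectional curve fit vs DMSO baseline. Parallel SRB total-protein stain (0.1% SRB after 10% TCA fixation, 560 nm) for cytotoxicity.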

[4] = read-out: Interferon-gamma inducible Protein 10 (IP10), CXCL10 (gene 3627); experiment: BSK_BE3C_IP10: BioMAP Diversity Plus: BE3C Assay for Interferon-gamma inducible Protein 10 (IP10) Biomarker Activity (AID 2283034); details: primary human bronchial epithelial cells; actives raise or lower the signal
How it was run: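 ELISA readout of IP-10 in BE3C system: primary human bronchial epithelial cells, 24 h post-dosing; bidirectional curve fit vs DMSO baseline.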

[5] = read-out: Monokine induced gamma interferon (MIG), CXCL9 (gene 4283); experiment: BSK_BE3C_MIG: BioMAP Diversity Plus: BE3C Assay for Monokine induced gamma interferon (MIG) Biomarker Activity (AID 2283035); details: primary human bronchial epithelial cells; actives raise or lower the signal
How it was run: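 ELISA quantified MIG after 24 h exposure of primary bronchial epithelial cultures, analysed in both directions relative to DMSO. Cytotoxicity tracked in parallel cultures by sulforhodamine B staining.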

[6] = read-out: Transforming growth factor beta 1 (TGFb1), TGFB1 (gene 7040); experiment: BSK_BE3C_TGFb1: BioMAP Diversity Plus: BE3C Assay for Transforming growth factor beta 1 (TGFb1) Biomarker Activity (AID 2283036); details: primary human bronchial epithelial cells; actives raise or lower the signal
How it was run: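 Read-out: ELISA for TGF-b1 in primary human bronchial epithelial cultures, 24 h post-dose. Bidirectional curve fitting vs DMSO control; gain or loss of signal both scored.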

[7] = read-out: Plasminogen activator inhibitor-1 (PAI1), SERPINE1 (gene 5054); experiment: BSK_BE3C_PAI1: BioMAP Diversity Plus: BE3C Assay for Plasminogen activator inhibitor-1 (PAI1) Biomarker Activity (AID 2283037); details: primary human bronchial epithelial cells; actives raise or lower the signal
How it was run: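 ELISA read-out of PAI-1 from human bronchial epithelial primary cells, 24 h post-dosing; bidirectional curve fit vs DMSO baseline, gain or loss of signal scored.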

[8] = read-out: urokinase plasminogen activator (uPA), PLAU (gene 5328); experiment: BSK_BE3C_uPA: BioMAP Diversity Plus: BE3C Assay for urokinase plasminogen activator (uPA) Biomarker Activity (AID 2283038); details: primary human bronchial epithelial cells; actives raise or lower the signal
How it was run: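 Primary human bronchial epithelial cells, uPA measured by ELISA 24 h after dosing. Bidirectional change relative to DMSO; cytotoxicity checked in parallel cultures by sulforhodamine B total-protein staining.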

[9] = read-out: Urokinase-type plasminogen activator receptor (uPAR), PLAUR (gene 5329); experiment: BSK_BE3C_uPAR: BioMAP Diversity Plus: BE3C Assay for Urokinase-type plasminogen activator receptor (uPAR) Biomarker Activity (AID 2283039); details: primary human bronchial epithelial cells; actives raise or lower the signal
How it was run: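 ELISA readout of uPAR on human lung primary bronchial epithelial cells, 24 h post-dosing. Bidirectional curve fit relative to DMSO vehicle baseline; gain or loss of signal both scored.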

[10] = read-out: Interleukin-6 (IL6), IL6 (gene 3569); experiment: BSK_CASM3C_IL6: BioMAP Diversity Plus: CASM3C Assay for Interleukin-6 (IL6) Biomarker Activity for (AID 2283040); details: primary human coronary artery smooth muscle cells; actives raise or lower the signal
[11] = read-out: Tissue plasminogen activator (tPA), PLAT (gene 5327); experiment: BSK_BE3C_tPA: BioMAP Diversity Plus: BE3C Assay for Tissue plasminogen activator (tPA) Biomarker Activity (AID 2283041); details: primary human bronchial epithelial cells; actives raise or lower the signal
How it was run: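 ELISA read-out of tPA on human primary bronchial epithelial cells, 24 h post-dosing; bidirectional fit vs DMSO negative control/baseline.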

[12] = read-out: Interleukin-8 (IL8), CXCL8 (gene 3576); experiment: BSK_CASM3C_IL8: BioMAP Diversity Plus: CASM3C Assay for Interleukin-8 (IL8) Biomarker Activity (AID 2283042); details: primary human coronary artery smooth muscle cells; actives raise or lower the signal;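 further: IL-8 protein level quantified by ELISA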
[13] = read-out: Human Leukocyte Antigen - DR isotype (HLADR), HLA-DRA (gene 3122); experiment: BSK_CASM3C_HLADR: BioMAP Diversity Plus: CASM3C Assay for Human Leukocyte Antigen - DR isotype (HLADR) Biomarker Activity (AID 2283043); details: primary human coronary artery smooth muscle cells; actives raise or lower the signal;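 further: cell-surface HLA-DR protein level quantified by ELISA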
[14] = read-out: Macrophage colony-stimulating factor (MCSF), CSF1 (gene 1435); experiment: BSK_CASM3C_MCSF: BioMAP Diversity Plus: CASM3C Assay for Macrophage colony-stimulating factor (MCSF) Biomarker Activity (AID 2283044); details: primary human coronary artery smooth muscle cells; actives raise or lower the signal;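 further: M-CSF protein amount quantified by ELISA after 24 h exposure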
[15] = read-out: Low-density lipoprotein receptor (LDLR), LDLR (gene 3949); experiment: BSK_CASM3C_LDLR: BioMAP Diversity Plus: CASM3C Assay for Low-density lipoprotein receptor (LDLR) Biomarker Activity (AID 2283045); details: primary human coronary artery smooth muscle cells; actives raise or lower the signal;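 further: LDLR protein level on the cell surface quantified by ELISA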
[16] = read-out: Monocyte Chemoattractant Protein-1 (MCP1), CCL2 (gene 6347); experiment: BSK_CASM3C_MCP1: BioMAP Diversity Plus: CASM3C Assay for Monocyte Chemoattractant Protein-1 (MCP1) Biomarker Activity (AID 2283046); details: primary human coronary artery smooth muscle cells; actives raise or lower the signal;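 further: MCP-1 level quantified by ELISA 24 h after dosing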
[17] = BSK_CASM3C_Proliferation: Cell Proliferation Assessment in the BioMAP Diversity Plus: CASM3C Assay (AID 2283047); details: primary human coronary artery smooth muscle cells;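 further: sulforhodamine B total protein stain as relative cell number at 560 nm; sub-confluent cells exposed 48 h before staining; fitted both ways against DMSO so gain or loss of cell number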
[18] = read-out: Monokine induced gamma interferon (MIG), CXCL9 (gene 4283); experiment: BSK_CASM3C_MIG: BioMAP Diversity Plus: CASM3C Assay for Monokine induced gamma interferon (MIG) Biomarker Activity (AID 2283048); details: primary human coronary artery smooth muscle cells; actives raise or lower the signal;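 further: MIG protein level measured by ELISA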
[19] = read-out: serum amyloid A (SAA), SAA1 (gene 6288); experiment: BSK_CASM3C_SAA: BioMAP Diversity Plus: CASM3C Assay for serum amyloid A (SAA) Biomarker Activity (AID 2283049); details: primary human coronary artery smooth muscle cells; actives raise or lower the signal;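 further: SAA protein level quantified by ELISA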
[20] = BSK_CASM3C_SRB: Viability Assessment in the BioMAP Diversity Plus: CASM3C Assay (AID 2283050); details: primary human coronary artery smooth muscle cells;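 further: total protein by SRB staining as cytotoxicity measure in parallel cultures; cells exposed to compound for 24 h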

Measured: AC50

CCCCCc1ccc(N)cc1
active: [9] 5.56 µM
inactive: all other assays above

O=C(O)Cn1c(=O)n(Cc2ccc(Br)cc2F)c(=O)c2ccc(Cl)cc21
active: [11] 11.5 µM
inactive: all other assays above

CN1C(=O)CC[C@H]1c1cccnc1
inactive: all assays above

O=C1O[C@H]([C@@H](O)CO)C(O)=C1O
inactive: all assays above

CC(C)(c1cc(Br)c(O)c(Br)c1)c1cc(Br)c(O)c(Br)c1
inactive: [1] | [10] | [12] | [15] | [18] | [20]
active: [2] 7.25 µM | [3] 29.6 µM | [4] 6.45 µM | [5] 9.16 µM | [6] 5.15 µM | [7] 4.89 µM | [8] 9.34 µM | [9] 9.25 µM | [11] 3.37 µM | [13] 33.1 µM | [14] 19.1 µM | [16] 30.1 µM | [17] 32 µM | [19] 31.9 µM

CCCCCCCCCCCO
active: [3] 20 µM | [17] 33.5 µM
inactive: all other assays above

Cc1cc(F)ccc1-c1cc(N2CC[C@@H](O)[C@H]2CO)ncc1N(C)C(=O)C(C)(C)c1cc(C(F)(F)F)cc(C(F)(F)F)c1
active: [1] 7.98 µM | [2] 12.8 µM | [3] 11.2 µM | [4] 13.3 µM | [5] 13.9 µM | [6] 11.5 µM | [7] 13 µM | [8] 14.8 µM | [9] 14 µM | [10] 16.3 µM | [11] 9.81 µM | [12] 27.8 µM | [13] 26.5 µM | [14] 26.1 µM | [15] 24.4 µM | [16] 31 µM | [17] 28.3 µM | [18] 30.1 µM | [19] 31.7 µM | [20] 29.2 µM

CCCCCCCCCC(=O)O
inactive: all assays above

CN(C)C(=O)C1(N2CCCCC2)CCN(CC[C@@]2(c3ccc(Cl)c(Cl)c3)CN(C(=O)c3ccccc3)CCO2)CC1
inactive: [1]
active: [2] 14.4 µM | [3] 30.8 µM | [4] 16.4 µM | [5] 31.2 µM | [6] 32.3 µM | [7] 24.4 µM | [8] 17.7 µM | [9] 12 µM | [10] 31.2 µM | [11] 17.3 µM | [12] 32.4 µM | [13] 18.1 µM | [14] 31.3 µM | [15] 4.45 µM | [16] 28.6 µM | [17] 15.7 µM | [18] 29.9 µM | [19] 33.3 µM | [20] 27.2 µM

COc1cccc([C@H](O)C2CCN(CCc3ccc(F)cc3)CC2)c1OC
active: [3] 12.9 µM
inactive: all other assays above

COc1cc(C(=O)NC2CCN(C)CC2)ccc1Nc1ncc2c(n1)N(C1CCCC1)CC(F)(F)C(=O)N2C
inactive: [1]
active: [2] 21.9 µM | [3] 7.23 µM | [4] 35.5 µM | [5] 31.8 µM | [6] 18.5 µM | [7] 18.6 µM | [8] 12.6 µM | [9] 5.34 µM | [10] 8.51 µM | [11] 10.6 µM | [12] 19.2 µM | [13] 9.13 µM | [14] 18.6 µM | [15] 6.15 µM | [16] 25.1 µM | [17] 1.67 µM | [18] 20.8 µM | [19] 31.9 µM | [20] 27.5 µM
